KCNQ2 block = rat KCNQ2 potassium channel inhibitors, primary screen, cell-based, CHO-K1, FluxOR thallium flux, B-score | Potassium voltage-gated channel subfamily KQT member 2 (Rattus norvegicus), O88943 | 20 min; active compounds read low | 310,000 compounds, 1.1% hits | B-score at 10 µM | AID 2156, 2009;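 active = fluorescence ratio B-score at most minus 3 library SDs, with starting brightness B-score within 2 library SDs, cut at about -5.5 in these data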
KCNQ2 pot = potentiators of rat KCNQ2 potassium channel. CHO-K1 KCNQ2, FluxOR thallium flux fluorescence; active compounds read high. 310,000 compounds, 0.54% hits. Potassium voltage-gated channel subfamily KQT member 2 (Rattus norvegicus), O88943. B-score at 10 µM;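 active = fluorescence ratio B-score at least 3 SD of library B-scores, with initial fluorescence B-score within 3 of them, cut at about 5.3 in these data; same plate scores as AID 2156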;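 note: B-score of peak minus minimum over baseline fluorescence ratio after K+ and Tl+ stimulus; positive B-score means potentiation of KCNQ2 with more thallium influx and brighter signal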
Kir21 confirm = mouse Kir2.1 channel blockers, retest, confirmation, cell-based, FluxOR thallium flux, duplicate. shares compounds with KCNQ2 pot. Kir2.1-expressing cells, FluxOR thallium flux fluorescence; active compounds read low. Tl flux remaining, % of negative control (active compounds read low), % at 10 µM. 2,300 compounds, 41% hits. AID 2032, 2009;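 active = Primary-screen hit whose thallium flux fell at least 3 control SD below untreated wells in both duplicates, with normal baseline fluorescence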;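 note: 0% = blank wells without stimulus and 100% = stimulated no-compound controls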
HEK293 ctr = counter-screen for Kir2.1 inhibitors: effect in parental HEK293 cells. shares compounds with KCNQ2 pot. FluxOR thallium flux fluorescence; 0% = unstimulated blank wells. FluxOR signal as % of negative control (100 = no effect), % at 10 µM. 2,300 compounds, 19% hits;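 active = dye signal at least 3 control SD above or below untreated wells in both duplicates, raw fluorescence within 3, either direction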;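 note: percent is based on the flux ratio of peak minus minimum fluorescence over baseline F0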
CHO-K1 ctr = nonspecific thallium flux increase in parental CHO-K1, confirmation, counter-screen for KCNQ2 potentiator project, cell-based, FluxOR thallium flux, duplicate | parental CHO-K1 cells, FluxOR thallium flux fluorescence; zero = vehicle mean+3SD, 100% = vehicle-minus-blank window | shares compounds with KCNQ2 pot | 1,200 compounds, 43% hits | activity increase over 3SD of controls, % at 10 µM;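 active = signal rise of at least 3 SD above the untreated control mean, in both duplicate wells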;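 note: counter screen of KCNQ2 potentiator hits so any rise reflects channel-independent effects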
KCNQ1 pot spec = human KCNQ1 channel potentiation off-target, confirmation, selectivity assay for KCNQ2 potentiator project, cell-based, CHO, FluxOR thallium flux | shares compounds with KCNQ2 pot | CHO KCNQ1 stable, FluxOR thallium flux fluorescence; beyond 3SD, as % of vehicle-control signal | activation over 3SD threshold, % at 10 µM | 1,200 compounds, 28% hits | AID 2283, 2010;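 active = fluorescence ratio rise of at least 3 SD of vehicle wells above their mean, in both replicate wells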;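 note: 0% = vehicle mean plus 3 SD and 100% = vehicle minus unstimulated blank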
KCNQ2 pot confirm = rat KCNQ2 channel potentiators, confirmation, cell-based, CHO, FluxOR thallium flux, duplicate | shares compounds with KCNQ2 pot | CHO-KCNQ2 cells, FluxOR thallium flux fluorescence | potentiation, less the hit threshold, % at 10 µM | 1,200 compounds, 68% hits;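 active = fluorescence ratio rising 3 SD or more over the vehicle control mean in both replicates, plus primary screen hit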;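 note: peak minus minimum thallium fluorescence divided by baseline after K/Tl stimulus; 0% = vehicle mean plus 3 SD and 100% = vehicle minus unstimulated blank difference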
Kir21 spec = mouse Kir2.1 channel activation off-target, confirmation, selectivity assay for KCNQ2 potentiator project, cell-based, HEK293, FluxOR thallium flux. shares compounds with KCNQ2 pot. HEK293 Kir2.1, FluxOR thallium flux fluorescence. activity over 3SD threshold, % at 10 µM. 1,200 compounds, 2% hits;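 active = fluorescence ratio rise of at least 3 SD above the vehicle-control mean, seen in both replicates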;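 note: 0% = vehicle mean plus 3 SD and 100% = vehicle minus no-stimulus blank window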
KCNQ2 W236L MoA = potentiators of retigabine-insensitive KCNQ2 W236L, mechanism study for KCNQ2 potentiator project, cell-based, rat KCNQ2 W236L, CHO, automated patch clamp; shares compounds with KCNQ2 pot; automated patch clamp current; current increase over 3SD of negative controls (%), active compounds read high, % at 25 µM; 940 compounds, 10% hits;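 active = current increase at least 3 SD of the untreated controls above them in both duplicate recordings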
Target sequence (O88943 whole entry W236L, looked up): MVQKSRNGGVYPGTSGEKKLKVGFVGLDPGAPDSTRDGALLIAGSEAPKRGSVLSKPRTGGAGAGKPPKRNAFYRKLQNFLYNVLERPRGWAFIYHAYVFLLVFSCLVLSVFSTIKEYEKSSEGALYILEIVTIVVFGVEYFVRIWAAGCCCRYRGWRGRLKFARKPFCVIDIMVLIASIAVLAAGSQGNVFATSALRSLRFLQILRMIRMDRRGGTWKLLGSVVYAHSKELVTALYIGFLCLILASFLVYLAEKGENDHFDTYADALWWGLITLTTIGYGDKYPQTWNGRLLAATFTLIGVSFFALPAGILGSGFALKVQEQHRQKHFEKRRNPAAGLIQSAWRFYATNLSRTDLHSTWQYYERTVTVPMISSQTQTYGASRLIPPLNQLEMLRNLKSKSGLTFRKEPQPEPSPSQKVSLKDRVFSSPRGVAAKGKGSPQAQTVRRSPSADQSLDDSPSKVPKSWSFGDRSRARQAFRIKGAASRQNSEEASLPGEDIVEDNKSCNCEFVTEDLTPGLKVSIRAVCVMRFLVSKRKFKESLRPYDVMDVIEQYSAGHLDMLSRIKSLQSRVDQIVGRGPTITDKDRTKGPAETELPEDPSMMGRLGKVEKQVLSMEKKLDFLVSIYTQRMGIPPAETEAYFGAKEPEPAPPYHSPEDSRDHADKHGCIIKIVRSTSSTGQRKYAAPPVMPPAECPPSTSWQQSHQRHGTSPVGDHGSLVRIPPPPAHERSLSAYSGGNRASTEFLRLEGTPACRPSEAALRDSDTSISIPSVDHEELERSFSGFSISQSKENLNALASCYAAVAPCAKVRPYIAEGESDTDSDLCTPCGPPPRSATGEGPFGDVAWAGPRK
The depositor's hits bear a star; i = inactive; · = not tested or not shown. Shown are actives, neighbours in structure and some others; about 1.6% of the full set was active somewhere.

SMILES | KCNQ2 block | KCNQ2 pot | Kir21 confirm | HEK293 ctr | others
O=S(=O)(c1ccc(F)cc1)N1CCCc2ccccc21 | i | · | 71%* | i
O=C(O)c1ccc(S(=O)(=O)/N=C2\C=C(Nc3ccccc3F)C(=O)c3ccccc32)cc1 | i | 3.3 | · | ·
S=c1nc(COc2ccccc2)[nH]c2ccccc12 | i | 20* | i | 479%* | CHO-K1 ctr=1.8*;KCNQ1 pot spec=-11;KCNQ2 pot confirm=63*;Kir21 spec=-15;KCNQ2 W236L MoA=i
CCn1c(Sc2ccc(N)cc2Cl)nc2ccccc21 | i | · | 76%* | i
CCCCNc1cc(C)nc(NCc2ccccc2)n1 | i | · | 15%* | i
C=CCOC(=O)C1=C(C)NC(C)=C(C(=O)OCC=C)C1c1ccc(C)o1 | i | · | · | ·
O=C(Oc1ccc(C(=S)N2CCOCC2)cc1Br)c1ccccc1F | i | · | · | ·
O=C(Nc1ccccc1)Nc1ccc2c(c1)CCC2 | i | 3.4 | · | ·
N#Cc1c(SCc2ccccc2)sc(C(=O)c2ccccc2)c1N | i | · | · | ·
Cc1cc(NS(=O)(=O)c2ccccc2)c(C)c(Cl)c1O | i | · | 69%* | i
Cc1ccc(C(=O)Nn2cnc3ccccc3c2=O)cc1C | i | · | · | ·
Cc1ccc(S(=O)(=O)N(C)CC(=O)Nc2nc3ccccc3s2)cc1 | i | · | · | ·
CCC1(c2ccccc2)NC(=S)N(c2ccc(C)c(C)c2)N1 (configuration not stated) | i | 13* | i | 435%* | CHO-K1 ctr=-5;KCNQ1 pot spec=-18;KCNQ2 pot confirm=55*;Kir21 spec=-19;KCNQ2 W236L MoA=i
Cc1cc(Oc2ccccc2)nc(SCC(=O)Nc2ccc(Cl)c(Cl)c2)n1 | i | 5.5* | i | i | CHO-K1 ctr=-26;KCNQ1 pot spec=-10;KCNQ2 pot confirm=6.8*;Kir21 spec=-35;KCNQ2 W236L MoA=i
CCOC(=O)CC1C(=O)NCCN1S(=O)(=O)c1cc(Cl)c(Cl)cc1Cl (configuration not stated) | i | · | · | ·
Cc1ccc(CSc2nnc(CCCCCNC(=O)OC(C)(C)C)o2)cc1 | i | 1.3 | · | ·
O=c1[nH]c(C(Cl)(Cl)Cl)nc2ccc3ccccc3c12 | i | 6.6* | i | 174%* | CHO-K1 ctr=-18;KCNQ1 pot spec=38*;KCNQ2 pot confirm=5.6*;Kir21 spec=-19;KCNQ2 W236L MoA=i
CCCCOC(=O)c1ccc(NC(=S)NC(=O)c2c(Cl)cnn2CC)cc1 | i | 5.2 | · | ·
COc1ccccc1NC(=O)C/C(N)=N/O | i | 1.6 | · | ·
CCOC(=O)c1cccc(-n2c(C)cc(C=O)c2C)c1 | i | 2.6 | · | ·
Cc1ccc(SC[C@H](Cc2ccccc2)N2CCN(CC(C)C)CCC2=O)cc1 | i | · | · | ·
C=CCn1c(=O)c(C(=O)Nc2ccc(C)cc2)c(O)c2ccccc21 | i | · | · | ·
N#CC1=C(SCC(=O)NCc2ccccc2)NC(=O)CC1c1ccco1 (configuration not stated) | i | 0.02 | · | ·
O=C(NC(=S)Nc1ccccc1Br)c1cccnc1 | i | 0.43 | · | ·
Cn1c(-c2ccc3c(c2)OCO3)cnc1NCc1ccccc1Cl | i | 0.69 | · | ·
SMILES | KCNQ2 block | KCNQ2 pot | Kir21 confirm | HEK293 ctr | others
c1ccc2c(c1)ccc1ncccc12 | i | 0.05 | · | ·
O=C(NCC(c1ccco1)N1CCOCC1)c1cccc(Cl)c1 (configuration not stated) | i | 1.1 | · | ·
COc1ccc(CCNC(=O)C2CCC(C(C)(C)C)CC2)cc1OC (configuration not stated) | i | · | 48%* | i
CCN1C(C(=O)Nc2cc(C)on2)=C(O)c2ccccc2S1(=O)=O | i | 1.7 | · | ·
CN(C)CC/C=C1/c2ccccc2Sc2c(O)cc(Cl)cc21 | i | · | · | ·
COc1ccc(C2C(C(C)=O)=C(O)C(=O)N2C)c(OC)c1 (configuration not stated) | i | 0.7 | · | ·
COc1ccc(N2C3=C(CC4=C2CCCC4=O)C(=O)CCC3)cc1 | i | · | · | ·
O=C(/C=C/c1cccs1)NCc1ccc2c(c1)OCO2 | i | 8.6* | i | i | CHO-K1 ctr=12*;KCNQ1 pot spec=-11;KCNQ2 pot confirm=1.0*;Kir21 spec=-40;KCNQ2 W236L MoA=i
CSc1ccc(S(=O)(=O)NC(C)c2ccccc2)cc1 (configuration not stated) | i | 1.2 | 42%* | i
CC(=O)Nc1sc2c(c1C(c1ccccc1Cl)N1CCN(CCO)CC1)CCCC2 (configuration not stated) | i | 5.3* | · | · | CHO-K1 ctr=-36;KCNQ1 pot spec=-18;KCNQ2 pot confirm=38*;Kir21 spec=-62;KCNQ2 W236L MoA=i
COc1cc2c3c(c1)C1(C(=O)N3C(C)(C)C=C2C)C(C#N)=C(N)Oc2cc(O)ccc21 (configuration not stated) | i | · | · | ·
Cc1ccc(C(=O)C(OC(=O)CN2C(=O)c3ccccc3C2=O)c2ccccc2)cc1C (configuration not stated) | i | 7.5* | i | i | CHO-K1 ctr=-19;KCNQ1 pot spec=-18;KCNQ2 pot confirm=-2;Kir21 spec=-20;KCNQ2 W236L MoA=i
Cc1cccc(NC(=O)C23CCC(C)(C2Br)C3(C)C)c1 (configuration not stated) | i | 10* | i | i | CHO-K1 ctr=-2;KCNQ1 pot spec=7.4*;KCNQ2 pot confirm=-6;Kir21 spec=-47;KCNQ2 W236L MoA=i
CCCN=C1CC(C)(C)CC(=O)/C1=C(/O)CCC | i | · | · | ·
O=C(OCCN(CCOC(=O)c1ccncc1)S(=O)(=O)c1cccs1)c1ccncc1 | i | 1.1 | · | ·
S=C(Nc1ccccc1)Nc1ccc(OCc2ccc(Cl)cc2Cl)cc1 | i | · | · | ·
O=C(Nc1ncc2c(n1)-c1ccccc1CC2)c1ccc(F)cc1 | i | 4.5 | · | ·
O=C(CNC(=O)c1cccs1)NCC(=O)OCc1ccccc1Cl | i | · | · | ·
CCOC(=O)C1CCN(Cc2ccccn2)CC1 | i | · | · | ·
Cc1ccc(C)c(CN2C(=O)NC3(CCCCCC3)C2=O)c1 | i | 1.2 | · | ·

High-throughput results as filed in PubChem.
